KCNQ2 block: rat KCNQ2 potassium channel inhibitors, primary screen, cell-based, CHO-K1, FluxOR thallium flux, B-score | AID 2156, 2009 | Potassium voltage-gated channel subfamily KQT member 2 (Rattus norvegicus), O88943 | B-score at 10 µM | 310,000 tested, 1.1% active | 20 min; hits give low values;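 active = fluorescence ratio B-score at most minus 3 library SDs, with starting brightness B-score within 2 library SDs, cut at about -5.5 in these data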
KCNQ2 enhance: potentiators of rat KCNQ2 potassium channel | Potassium voltage-gated channel subfamily KQT member 2 (Rattus norvegicus), O88943 | CHO-K1 KCNQ2, FluxOR thallium flux fluorescence; hits give high values | B-score at 10 µM | 310,000 tested, 0.54% active;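 active = fluorescence ratio B-score at least 3 SD of library B-scores, with initial fluorescence B-score within 3 of them, cut at about 5.3 in these data; same plate scores as AID 2156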;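 also: B-score of peak minus minimum over baseline fluorescence ratio after K+ and Tl+ stimulus; positive B-score means potentiation of KCNQ2 with more thallium influx and brighter signal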
Kir21 confirm: mouse Kir2.1 channel blockers, retest, confirmation, cell-based, FluxOR thallium flux, duplicate; Tl flux remaining, % of negative control (hits give low values), % at 10 µM; shares compounds with KCNQ2 enhance; 2,300 tested, 41% active; AID 2032, 2009; Kir2.1-expressing cells, FluxOR thallium flux fluorescence; hits give low values;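 active = Primary-screen hit whose thallium flux fell at least 3 control SD below untreated wells in both duplicates, with normal baseline fluorescence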;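 also: 0% = blank wells without stimulus and 100% = stimulated no-compound controls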
Target sequence (P35561 whole entry, looked up): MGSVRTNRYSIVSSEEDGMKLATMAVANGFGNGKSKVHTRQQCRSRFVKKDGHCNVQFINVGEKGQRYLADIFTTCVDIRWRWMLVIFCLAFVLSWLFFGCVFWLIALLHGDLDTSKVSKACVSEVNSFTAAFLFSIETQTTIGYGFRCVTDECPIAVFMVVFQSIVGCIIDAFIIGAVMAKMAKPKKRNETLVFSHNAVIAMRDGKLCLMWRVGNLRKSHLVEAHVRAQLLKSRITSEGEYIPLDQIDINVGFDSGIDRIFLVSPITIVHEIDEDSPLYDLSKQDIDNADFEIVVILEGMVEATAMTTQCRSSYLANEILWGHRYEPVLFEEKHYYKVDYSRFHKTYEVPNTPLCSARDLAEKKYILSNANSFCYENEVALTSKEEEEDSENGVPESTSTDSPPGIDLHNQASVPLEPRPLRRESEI
HEK293 Tl flux: alters thallium flux in parental HEK293 cells, Kir2.1 counter-screen | shares compounds with KCNQ2 enhance | FluxOR thallium flux fluorescence; 0% = unstimulated blank wells | FluxOR signal as % of negative control (100 = no effect), % at 10 µM | 2,300 tested, 19% active | AID 2105;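 active = dye signal at least 3 control SD above or below untreated wells in both duplicates, raw fluorescence within 3, either direction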;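 also: percent is based on the flux ratio of peak minus minimum fluorescence over baseline F0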
CHO-K1 Tl ctr: nonspecific thallium flux increase in parental CHO-K1, confirmation, counter-screen for KCNQ2 potentiator project, cell-based, FluxOR thallium flux, duplicate; shares compounds with KCNQ2 enhance; parental CHO-K1 cells, FluxOR thallium flux fluorescence; zero = vehicle mean+3SD, 100% = vehicle-minus-blank window; activity increase over 3SD of controls, % at 10 µM; 1,200 tested, 43% active; AID 2282, 2010;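 active = signal rise of at least 3 SD above the untreated control mean, in both duplicate wells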;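 also: counter screen of KCNQ2 potentiator hits so any rise reflects channel-independent effects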
KCNQ1 pot spec: human KCNQ1 channel potentiation off-target, confirmation, selectivity assay for KCNQ2 potentiator project, cell-based, CHO, FluxOR thallium flux | shares compounds with KCNQ2 enhance | CHO KCNQ1 stable, FluxOR thallium flux fluorescence; beyond 3SD, as % of vehicle-control signal | activation over 3SD threshold, % at 10 µM | 1,200 tested, 28% active;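 active = fluorescence ratio rise of at least 3 SD of vehicle wells above their mean, in both replicate wells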;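 also: 0% = vehicle mean plus 3 SD and 100% = vehicle minus unstimulated blank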
KCNQ2 pot confirm: rat KCNQ2 channel potentiators, confirmation, cell-based, CHO, FluxOR thallium flux, duplicate | shares compounds with KCNQ2 enhance | CHO-KCNQ2 cells, FluxOR thallium flux fluorescence | potentiation, less the hit threshold, % at 10 µM | 1,200 tested, 68% active | AID 2287, 2010;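 active = fluorescence ratio rising 3 SD or more over the vehicle control mean in both replicates, plus primary screen hit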;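 also: peak minus minimum thallium fluorescence divided by baseline after K/Tl stimulus; 0% = vehicle mean plus 3 SD and 100% = vehicle minus unstimulated blank difference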
Kir2-1 sel: mouse Kir2.1 channel activation off-target, confirmation, selectivity assay for KCNQ2 potentiator project, cell-based, HEK293, FluxOR thallium flux | AID 2345, 2010 | activity over 3SD threshold, % at 10 µM | shares compounds with KCNQ2 enhance | 1,200 tested, 2% active | HEK293 Kir2.1, FluxOR thallium flux fluorescence;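 active = fluorescence ratio rise of at least 3 SD above the vehicle-control mean, seen in both replicates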;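 also: 0% = vehicle mean plus 3 SD and 100% = vehicle minus no-stimulus blank window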
KCNQ2 W236L pot: potentiators of retigabine-insensitive KCNQ2 W236L, mechanism study for KCNQ2 potentiator project, cell-based, rat KCNQ2 W236L, CHO, automated patch clamp; automated patch clamp current; current increase over 3SD of negative controls (%), hits give high values, % at 25 µM; 940 tested, 10% active; shares compounds with KCNQ2 enhance;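 active = current increase at least 3 SD of the untreated controls above them in both duplicate recordings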
* marks the source's active call; other numbers are inactive results; i = inactive; · = no result shown. Most compounds without a hit are left out; they make up all but 1.6% or so of the library.

SMILES	KCNQ2 block	KCNQ2 enhance	Kir21 confirm	HEK293 Tl flux	others
Cc1nc(SCC(=O)N2CCCCC2)c2c(C)c(C)sc2n1	i	7.4*	i	i	CHO-K1 Tl ctr=-10;KCNQ1 pot spec=100*;KCNQ2 pot confirm=41*;Kir2-1 sel=-35;KCNQ2 W236L pot=i
COC(=O)c1ccc(Oc2nc(NC(C)C)nc(N(C)C)n2)cc1	i	11*	i	i	CHO-K1 Tl ctr=-16;KCNQ1 pot spec=-12;KCNQ2 pot confirm=-26;Kir2-1 sel=-32
COc1ccc(CNC(=O)Cc2cn(C)c3ccccc23)c(OC)c1	i	·	·	·
OC(CNCCC(c1ccccc1)c1ccccc1)COc1ccccc1 (stereo not given)	i	·	36%*	i
Cc1ccc2nc(Cl)c(CNCc3ccccc3)cc2c1	i	·	20%*	i
Cc1ccc(C2=Nc3cccnc3C(c3ccccc3)=NN2)cc1	i	·	·	·
CCOC(=O)c1sc2nc(CC(=O)OC)nc(NCc3ccco3)c2c1C	i	1.5	·	·
COc1cccc(CNc2ccc3[nH]c(=O)[nH]c3c2)c1OCc1ccccc1F	i	5.1	66%*	i
CCN(CC)S(=O)(=O)c1ccc(N2CCOCC2)c(NC(=O)c2cccc3ccccc23)c1	i	·	·	·
CC1(C)CC(=O)C=C(NCc2ccc(Cl)c(Cl)c2)C1	i	·	·	·
COc1ccc(OCCC(=O)OCC(=O)Nc2ccc(S(=O)(=O)N3CCOCC3)cc2)cc1	i	0.1	·	·
CCN(CC)C(=O)Oc1ccc(Cl)c2cccnc12	i	·	·	·
CCC(Sc1nnnn1-c1ccccc1)C(=O)NC(C)c1ccccc1 (stereo not given)	i	·	·	·
OC(CNCc1ccccc1F)COc1cccc2ccccc12 (stereo not given)	i	·	72%*	i
CCCNc1c(NS(=O)(=O)c2ccc3c(c2)CCCC3)c(=O)oc2ccccc12	i	·	·	·
O=C(Nc1cc(S(=O)(=O)N2CCCCC2)ccc1O)c1ccccc1NS(=O)(=O)c1ccc(F)c(F)c1	i	0.42	·	·
Cc1ccc2nc(Cl)c3nnnn3c2c1	i	·	·	·
Cc1cc(N2CCCCC2)n2ncc(-c3ccccc3)c2n1	i	·	·	·
Cc1cc(-c2nnc(SCCC(=O)Nc3ccccc3)o2)no1	i	1.1	·	·
COc1ccc(C(=O)Nc2ccccc2C(N)=O)cc1	i	0.25	·	·
Cc1cc(C)nc(/N=C(\N)Nc2ccc(C(C)C)cc2)n1	i	5.5*	i	i	CHO-K1 Tl ctr=100*;KCNQ1 pot spec=-15;KCNQ2 pot confirm=-17;Kir2-1 sel=-42
O=C(Nc1ncc(Br)s1)C(Cc1ccccc1)n1cccc1 (stereo not given)	i	7.3*	i	188%*	CHO-K1 Tl ctr=-4;KCNQ1 pot spec=-5;KCNQ2 pot confirm=8.5*;Kir2-1 sel=-29;KCNQ2 W236L pot=i
O=C(Nc1cc(Cl)ccc1-n1cncn1)c1ccc(Br)o1	i	·	·	·
